Shown are actives, neighbours in structure and some others; about 32% of the full set was active somewhere.
CYP2C9 inhib – human CYP2C9 inhibition; inhibition, % at 5 µM; 96,000 compounds, 20% hits; CYP2C9 Supersomes, luciferin-H conversion, luminescence; P11712;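 active means blocking of liver enzyme CYP2C9 beyond about 50% at 5 µM, limit read from the data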
CYP2C19 activ – activators of human cytochrome P450 2C19; P33261; 96,000 tested, under 10 active; recombinant CYP2C19, luciferin-H EGE luminescence; hits give high values; 0 = fully inhibited enzyme, 1 = untreated enzyme; activation factor at 5 µM; AID 1025;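 active means activation factor of at least 2 at 5 µM in the primary screen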;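 further: 0 = wells with 2.5 mM tranylcypromine and 1 = vehicle-only wells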
Target sequence (P33261 whole entry, looked up): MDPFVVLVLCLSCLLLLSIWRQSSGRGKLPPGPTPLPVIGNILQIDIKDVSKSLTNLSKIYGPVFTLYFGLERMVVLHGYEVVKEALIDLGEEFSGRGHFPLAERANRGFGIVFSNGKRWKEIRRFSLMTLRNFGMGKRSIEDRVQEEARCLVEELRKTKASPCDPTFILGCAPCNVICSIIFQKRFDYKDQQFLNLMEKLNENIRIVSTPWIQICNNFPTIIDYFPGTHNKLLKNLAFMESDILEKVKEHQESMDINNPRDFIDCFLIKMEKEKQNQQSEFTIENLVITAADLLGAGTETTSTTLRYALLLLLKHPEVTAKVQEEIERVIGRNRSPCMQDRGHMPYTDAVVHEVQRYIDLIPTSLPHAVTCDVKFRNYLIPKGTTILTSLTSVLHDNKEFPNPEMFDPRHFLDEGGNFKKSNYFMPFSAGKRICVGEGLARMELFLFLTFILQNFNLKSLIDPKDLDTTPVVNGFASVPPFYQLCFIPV
CYP2C9 act – activators of human CYP2C9; AID 1024; activation factor at 5 µM; recombinant CYP2C9, luciferin-H conversion, luminescence; hits give high values; factor 1 = untreated enzyme, 0 = blocked; 96,000 compounds, 1.4% hits; P11712;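 active means activation factor of 2 or more for CYP2C9 at a 5 µM dose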;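 further: 0 = sulfaphenazole-blocked wells and 1 = vehicle-only wells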
PostGolgi yeast – growth inhibition of a yeast mutant, post-Golgi transport screen. 98,000 compounds, 0.9% hits. inhibition, % at 10 µM. post-Golgi transport phenotypic cell assay;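 further: yeast cells grown in 1536-well plates; yeast grown about 18 h at 30C before absorbance read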
CYP2C19 inh – human CYP2C19 inhibition. inhibition, % at 5 µM. 96,000 compounds, 21% hits. P33261. AID 778. CYP2C19 Supersomes, luciferin-H EGE luminescence, 30 min;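 active means CYP2C19 inhibition above a set limit at 5 µM in the primary screen, cut at about 50% in these data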;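 further: plate controls were negative control wells for no effect and 2.5 mM tranylcypromine positive control for full effect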
PostGolgi ctrl – inhibits growth of the yeast control strain; inhibition, % at 10 µM; 98,000 compounds, 5% hits; efflux-deficient yeast background strain, growth absorbance A615, 16 h
An asterisk follows results filed as active; / = not tested or not shown. Unless noted, no stated cut-off is given here; in the data, active means inhibition above about 30%; inactive means the rest.

SMILES | CYP2C9 inhib | CYP2C19 activ | CYP2C9 act | PostGolgi yeast | CYP2C19 inh | PostGolgi ctrl
COc1ccc(CCNC(=O)C(=O)NCc2ccc(C)cc2)cc1OC | -5 | 0.9 | 1.1 | -1 | 12 | -5
Cc1ccc(S(=O)(=O)N2CCCC(NC(=O)N3CCN(c4ccccc4)CC3)C2)cc1 (stereo unspecified) | 32 | 0.3 | 0.7 | -6 | 74* | 2
Cc1ccc(S(=O)(=O)C2(C(=O)N3CCCCCC3)CC2)cc1 | 9 | 0.2 | 0.9 | 3 | 79* | 6
Fc1cccc(Cn2cc(C(=S)N3CCCCC3)c3ccccc32)c1 | 28 | 0.9 | 0.7 | -8 | 9 | 13
COC(=O)c1ccsc1NC(=O)CN1CCN(c2ccc(F)cc2)CC1 | 91* | 0.1 | 0.1 | 4 | 91* | 26
CCOC(=O)CNC(=O)c1sc(NC(=O)c2ccccc2F)nc1C | 14 | 0.6 | 0.9 | 0 | 38 | 8
CC(Oc1ccc(Cl)cc1Cl)C(=O)NC1=NN(c2ccccc2)C(=O)C1 (stereo unspecified) | 53* | 0.7 | 0.5 | -15 | 32 | -6
O=C(NCCc1ccncc1)C12CC3CC(CC(C3)C1)C2 | 25 | 0.1 | 0.8 | 8 | 94* | -4
Cc1ccc(S(=O)(=O)NCC(=O)N(CCc2ccccc2)CC(=O)NCc2ccco2)cc1 | 53* | 0.3 | 0.5 | -2 | 72* | 2
COc1ccc(NC2=NCC(=O)N2c2ccccc2)c(OC)c1 | 52* | 0.4 | 0.5 | -5 | 64* | 0
O=S(=O)(c1ccc(-c2nc3ccccc3s2)cc1)N1CCCC1 | 77* | 0.9 | 0.2 | -6 | 13 | 4
COCCNC(=O)c1onc(CSc2ccccc2C)c1C(=O)O | 16 | 0.7 | 0.8 | -11 | 26 | 2
CCOc1ccccc1CN1C(=O)c2ccccc2C1C(=O)NC(C)CC (stereo unspecified) | 1 | 1 | 1 | 3 | -2 | 0
CC(C)CCNC(=O)c1cccc(Cl)c1 | 28 | 0.4 | 0.7 | 2 | 58* | 6
O=C(c1cccc(F)c1)N1CCN=C1SCc1cccnc1 | 82* | 0.1 | 0.2 | -4 | 91* | 3
CC1(C)CC(=O)c2cc(OCC(=O)N3CCCCCC3)ccc2O1 | -3 | 1 | 1 | 8 | 0 | 13
C=CCn1c(CNc2ccccc2)nnc1SCC(=O)N/N=C/c1ccccc1O | 10 | 1 | 0.9 | -2 | -4 | 3
Cc1ccccc1OCC(=O)NC(=S)Nc1ccc2c3c(cccc13)CC2 | -12 | 1.1 | 1.1 | -4 | -5 | -2
Cc1ccc(CC(=O)Nc2cccc(C)n2)cc1 | 23 | 0.3 | 0.8 | -15 | 74* | 17
O=C(/C=C/Nc1cccc([N+](=O)[O-])c1)c1cccs1 | 71* | 0.7 | 0.3 | -4 | 30 | 8
CCOc1ccc(NC(=O)c2ccco2)cc1 | 5 | 0.8 | 0.9 | 3 | 22 | -4
O=S(=O)(Nc1cccc2cccnc12)c1ccc(S(=O)(=O)N2CCCC2)cc1 | 30 | 0.5 | 0.7 | 7 | 45 | 10
CN(C(=S)NC1=CCS(=O)(=O)C1)C1CCCCC1 | 0 | 0.8 | 1 | 0 | 21 | 10
COc1ccc(Br)cc1C(=O)NCc1cccnc1 | -54 | 0.4 | 1.5 | 14 | 56* | -9
c1cnc2ccc(C(c3nnnn3C3CCCC3)N3CCN4CCCC4C3)cc2c1 (stereo unspecified) | 6 | 1 | 0.9 | -3 | 3 | 5
SMILES | CYP2C9 inhib | CYP2C19 activ | CYP2C9 act | PostGolgi yeast | CYP2C19 inh | PostGolgi ctrl
CC(O)CNc1nc2c(c(=O)n(C)c(=O)n2C)n1Cc1cccc(C(F)(F)F)c1 (stereo unspecified) | 29 | 0.7 | 0.7 | -3 | 32 | 7
O=C(CN(Cc1cccs1)C(=O)CNS(=O)(=O)c1ccc(F)cc1)NCc1ccco1 | 22 | 0.4 | 0.8 | -6 | 58* | 6
COc1ccc(OC)c(N(CC(=O)N2CCN(c3cc(Cl)ccc3C)CC2)S(C)(=O)=O)c1 | -20 | 0.8 | 1.2 | -10 | 19 | -4
CCOc1ccc(NC(=O)C2CCN(S(=O)(=O)c3c(C)n[nH]c3C)CC2)cc1 | 1 | 1.1 | 1 | 10 | -8 | 1
O=[N+]([O-])c1ccc(N=Nc2ccc(O)cc2O)cc1 | 57* | 0.3 | 0.4 | -3 | 69* | 4
O=C(CSc1nnc(-c2ccncc2)n1Cc1ccco1)Nc1ccccc1Cl | 89* | 0 | 0.1 | 3 | 97* | 5
